Only some compounds are listed: those with a hit (about 2.5% of all), similar ones and a draw of the others.
POLB inh: blocks human DNA polymerase beta activity; P06746; Pol beta primer extension/strand displacement, fluorescence kinetic; Potency, µM (doses to about 114 µM), hits mostly inhibitors; 340,000 tested, 1.3% active
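Pol beta (10 nM) and compounds were preincubated 15 min at room temperature, then 50 nM substrate (final) started primer extension/strand displacement. Reads were taken at 0 and 10 min; concentration-response data were fitted to a four-parameter Hill equation.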
L3MBTL1 block: inhibitors of human L3MBTL1; AlphaScreen L3MBTL1–H3K9me1 peptide binding; 230,000 tested, 0.66% active; Potency, µM (highest dose often 57.1 µM), most hits filed as inhibitors; further: nearly all actives have a fitted effect of over 60% in size
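L3MBTL1 50 nM + b-AHA-H3(1-15)K9me1 75 nM, 30 min RT; compound added, 30 min RT; streptavidin donor/Ni-chelate acceptor beads 10 ug/mL each final, 30 min RT dark; AlphaScreen read.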
Pol iota inh: DNA polymerase iota (human) inhibition; Q9UNA4; Pol iota fluorescent replication assay, 10 min; Potency, µM (series often up to 115 µM), actives largely listed as inhibitors; 390,000 tested, 1% active
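Pol iota at 10 nM preincubated 15 min with compounds at room temperature; reaction started with fluorescent substrate, 50 nM final. Fluorescence read kinetically at 0 and 10 min; buffer-only wells as negative control.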
POLK inh: blocks human DNA polymerase kappa activity. purified Pol kappa, fluorescent DNA synthesis assay, 10 min. AID 588579. 400,000 tested, 0.53% active. Q9UBT6. Potency, µM (doses to about 107 µM), usual class: inhibitors
Target sequence (Q9UBT6 whole entry, looked up): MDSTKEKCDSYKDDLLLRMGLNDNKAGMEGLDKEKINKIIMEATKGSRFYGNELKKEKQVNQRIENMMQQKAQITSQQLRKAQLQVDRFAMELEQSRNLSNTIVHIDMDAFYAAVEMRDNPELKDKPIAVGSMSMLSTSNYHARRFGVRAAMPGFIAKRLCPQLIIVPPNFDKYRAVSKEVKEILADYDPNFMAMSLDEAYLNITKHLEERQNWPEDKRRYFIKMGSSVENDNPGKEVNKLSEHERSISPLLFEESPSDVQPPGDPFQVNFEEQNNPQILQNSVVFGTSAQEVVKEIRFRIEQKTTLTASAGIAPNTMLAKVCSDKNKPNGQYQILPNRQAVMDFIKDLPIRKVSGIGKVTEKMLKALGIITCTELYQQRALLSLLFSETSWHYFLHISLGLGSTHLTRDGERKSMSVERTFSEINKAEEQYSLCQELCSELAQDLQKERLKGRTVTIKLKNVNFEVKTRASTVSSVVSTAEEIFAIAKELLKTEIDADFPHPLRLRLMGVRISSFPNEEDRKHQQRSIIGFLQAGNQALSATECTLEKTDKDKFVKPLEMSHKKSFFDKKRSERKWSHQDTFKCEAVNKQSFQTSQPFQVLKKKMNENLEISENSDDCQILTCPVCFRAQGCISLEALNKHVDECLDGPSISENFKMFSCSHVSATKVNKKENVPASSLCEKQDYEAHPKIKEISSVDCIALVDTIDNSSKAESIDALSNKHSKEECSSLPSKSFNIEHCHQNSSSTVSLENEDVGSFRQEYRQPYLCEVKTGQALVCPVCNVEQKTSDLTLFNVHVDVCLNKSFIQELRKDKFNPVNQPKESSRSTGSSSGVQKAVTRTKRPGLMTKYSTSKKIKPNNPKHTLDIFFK
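Fluorescent qHTS in 1536-well format: enzyme (10 nM) and compound sat 15 min at room temperature before 50 nM substrate (final) was added. Signal taken at 0 and 10 min; no-enzyme buffer wells were negative controls.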
POLH inh: DNA polymerase eta (human) inhibition. Q9Y253. recombinant Pol eta, fluorescent DNA replication assay. Potency, µM (series often up to 114 µM), most hits filed as inhibitors. 390,000 tested, 1.2% active. AID 588591
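Pol eta at 10 nM preincubated with compounds 15 min at room temperature; reaction started with fluorescent substrate (50 nM final) and read kinetically at 0 and 10 min.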
APE1 inh: inhibitors of human APE1 endonuclease; P27695; recombinant APE1, TAMRA/BHQ-2 abasic DNA cleavage fluorescence; Potency, µM (titrated, usually from 65.8 µM), usual class: inhibitors; 350,000 tested, 0.35% active; AID 2517; further: nearly all actives have a fitted effect of over 55% in size
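Measures dequenching upon AP-site incision of a 5'-TAMRA/3'-BHQ-2 THF-containing duplex, 50 nM; human APE1 0.75 nM after 15 min room-temperature exposure to compound; kinetic three-point read at one-minute spacing.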
Hits are given with their value; . = inactive; ? = inconclusive; / = not tested or not shown; [ ] = remark or other dose. The call rests on the fitted dose curve; in most records, active means well fitted curve in the direction sought with a large enough effect; inconclusive means small, poorly fitted or top-dose-only effect, or another doubt; inactive means no such curve, though single readings can be large; an effect the other way counts as inactive or inconclusive.

SMILES	POLB inh	L3MBTL1 block	Pol iota inh	POLK inh	POLH inh	APE1 inh
O=C(Nc1cccc(C(F)(F)F)c1)c1sc(Cl)nc1C(F)(F)F	.	.[2.29 µM]	.	.	.	.
COc1ccccc1-n1nc(-c2ccccc2)c2cnc3c(F)cc(F)cc3c21	.	/	.	.	.	/
COc1ccccc1CN1[C@@H](CC(=O)O)c2cc(F)ccc2S1(=O)=O	/	/	.	.	.	/
Cc1ccccc1NC(=S)N/N=C/c1ccc(O)cc1O	.	32µM	.	.	.	.
C/C(=N/NC(=O)c1ccco1)c1cccc(NC(=O)c2ccc(C)s2)c1	.	.	.	89µM	.	.
Cc1cccc(/C=N/NC(=O)CC(=O)NCCc2ccccc2)c1	/	/	.	.	.	/
CN(CC(=O)Nc1cccc(F)c1)C(=O)c1ccc(C(=O)c2ccccc2)cc1	/	.	.	.	.	.
Cc1c(Cl)cccc1NC(=S)N1CCN(C(=O)c2ccco2)CC1	79.4µM	/	.	.	.	.
CCOc1cc(/C=C2\N=C(SCC)SC2=O)cc([N+](=O)[O-])c1OC(C)=O	16µM	.	?	?	45µM	.
N#CC1=C(N)OC2=C(CCC/C2=C/c2ccoc2)C1c1ccoc1 (stereo not drawn)	14.1µM	15.8µM	/	/	/	14.1µM
CC(C)(C)c1ccc(Cn2cnc3c(cnn3C(C)(C)C)c2=O)cc1	/	/	.	.	/	.
Cc1cccc(C(=O)Nc2nc3c(s2)CCCC3)c1	.	/	.	.	.	/
CCOc1ccccc1C1C2C(=O)N(c3ccccc3)C(=O)C2ON1c1ccccc1 (stereo not drawn)	.	.	56µM	.	.	.
CCc1c(C)nc2cc(-c3cccc(Br)c3)[nH]n2c1=O	25µM	.	.	.	.	?
CC(=O)Nc1cccc(NC(=O)Nc2cccc(Cl)c2C)c1	45µM	.	.	.	.	.
COC(=O)c1ccc(NC(=O)CCc2nnc3ccc(NCc4ccco4)nn23)cc1	?	/	35µM	?	?	.
CCOC(=O)c1ccc(NC(=O)C2=C(C)C(=O)OC23CCCCCC3)cc1	.	/	.	.	.	/
Cc1ccc(-c2nc(COC(=O)C3=NN(c4ccccc4)C(=O)CC3)cs2)cc1	/	.	.	.	.	.
COc1ccc(CNC(=O)Nc2cn(CC(C)C)c(=O)c3ccccc23)c(OC)c1	.	/	22.4µM	.	.	/
COc1ccc(CCNC(=O)CCCCn2c(=O)c3ccccc3n(Cc3ccc(F)cc3Cl)c2=O)cc1OC	.	/	.	.	.	/
CN(C)c1ccc(/C=C/c2ccnc3c(N)cccc23)cc1	/	/	.	.	/	/
CC(=O)Nc1ccc(NC2=C/C(=N/S(=O)(=O)c3cccs3)c3ccccc3C2=O)cc1	?	?	14µM	.	?	.
O=C(O)c1cccc(NC2=C(Cl)C(=O)c3ccccc3C2=O)c1	.	.	?	.	79.4µM	.
COc1cccc(NS(=O)(=O)c2ccc(S(=O)(=O)N3CCCC3)cc2)c1	/	.	.	.	.	.
Nc1nc(N)c2snnc2n1	/	/	.	.	/	/
SMILES	POLB inh	L3MBTL1 block	Pol iota inh	POLK inh	POLH inh	APE1 inh
CC(C)COc1ccccc1C1CC(=O)Nc2cc3c(cc21)OCO3 (stereo not drawn)	.	/	.	.	.	/
O=C(c1cc(Br)ccc1OC(F)F)N1CCN2CCCC2C1 (stereo not drawn)	/	.	.	.	.	.
Cc1cc(-c2ccccc2)nc(Nc2nc3c(C)cccc3c(=O)[nH]2)n1	/	/	.	.	45µM	/
COc1cccc2c(SCC(=O)N/N=C/c3ccccc3)cc(C)nc12	.	.	.	.	?	.
Cc1cc(C(C)C)n2c(nc3ccccc32)c1C#N	.	.	/	/	/	.
O=C(CC1Nc2cccc3cccc(c23)NC1=O)Nc1ccccc1 (stereo not drawn)	.	.	.	.	.	.
CCc1ccc(N=C2NC(=O)/C(=C/c3cc(OC)c(O)c(OC)c3)S2)cc1	?	.	.	.	.	.
COc1ccc(S(=O)(=O)N2Cc3ccccc3CC2C(=O)Nc2ccc3c(c2)OCO3)cc1 (stereo not drawn)	.	.	.	.	.	.
O=C1NC(=O)/C(=C/c2cccn2-c2ccc(P(=O)(O)O)cc2)N1	/	/	/	/	/	.
O=C(COC(=O)COc1ccc(Cl)cc1)NC1CCCC1	/	.	.	.	.	.
O=C(CC1N=C2c3ccccc3N=C(SCc3ccccc3Cl)N2C1=O)NC1CCCCC1 (stereo not drawn)	.	/	.	.	.	/
CCn1c(SCC(=O)Nc2sccc2C(N)=O)nnc1C1CC1	/	.	56µM	?	.	.
CO[C@@H]1[C@@H](O[C@@H]2O[C@H](C)[C@@H](O[C@H]3C[C@@](C)(O)[C@@H](O)[C@H](C)O3)[C@H](N(C)C)[C@H]2O)[C@@H](CC=O)C[C@@H](C)[C@@H](O[C@@H]2CC[C@H](N(C)C)[C@@H](C)O2)/C=C/C=C/C[C@@H](C)OC(=O)C[C@H]1O	/	/	/	/	/	.
CCOc1ccc2ccccc2c1/C=N/NC(=O)c1ccncc1	20µM	.	.	.	.	.
Cc1cc(O)c(Sc2ncn[nH]2)cc1NS(=O)(=O)c1ccc(Cl)cc1	/	.	.	.	.	.
COc1ccc(CN(CC(=O)NC2CCCCC2)C(=O)CCC(=O)Nc2nccs2)cc1	.	/	.	.	.	.
CCOC(=O)C1=C(CSc2nc3c(cc2C#N)CN(C)CC3)OC(N)=C(C#N)C1c1ccncc1 (stereo not drawn)	?	.	32µM	?	?	.
COc1ccc2nc(SC)c(C#N)cc2c1	.	?	89µM	.	.	.
CCOc1ccc(N2C(=O)c3cccnc3C2Nc2ccc(Cl)cc2)cc1 (stereo not drawn)	.	.	?	.	.	.
O=C1CC(c2ccc3c(c2)OCO3)c2cc(O)ccc2O1 (stereo not drawn)	/	/	/	31.6µM	/	?
N#Cc1c(-c2ccc(F)c(Br)c2)no[n+]1[O-]	/	/	/	/	/	.
COc1ccc(Nc2nc(-c3cc4cccc(OC)c4oc3=O)cs2)cc1	.	.	.	.	.	.
Cc1ccc(OCC(=O)NNC(=O)c2cc3ccccc3o2)cc1C	28.2µM	.	?	?	?	.
CC(C)CN(C[C@@H](O)[C@H](Cc1ccccc1)NC(=O)O[C@H]1CCOC1)S(=O)(=O)c1ccc(N)cc1	/	/	/	.	/	/
Cc1ccc(Oc2coc3cc(OC(=O)c4cccs4)ccc3c2=O)cc1	.	.	?	.	.	.
SMILES	POLB inh	L3MBTL1 block	Pol iota inh	POLK inh	POLH inh	APE1 inh
CC(C)(C)n1ncc2c(=O)n(Cc3cccc(Oc4ccccc4)c3)cnc21	/	/	.	.	/	.
CN(C)c1ccc(C=c2c3cc(O)ccc3n3c2cc(-c2ccccc2)[n+]3C)cc1	/	/	50µM	?	?	/
Cc1ccc2nc(-c3ccc(N=Nc4cc(S(=O)(=O)O)c5ccccc5c4O)cc3)sc2c1S(=O)(=O)O	/	/	25.1µM	20µM	/	/
CC(C)C(NC(=O)C12CC3CC(CC(C3)C1)C2)C(=O)N/N=C/C1=C(N2CCOCC2)C(=C\c2cccc([N+](=O)[O-])c2)/CC1 (stereo not drawn)	.	.	.	.	.	.
COc1cccc(CNS(=O)(=O)c2ccc(S(=O)(=O)N3CCCC3)cc2)c1	20µM	.	.	.	.	.
CCOCCCn1c(=N)c(C(=O)NCc2ccco2)cc2c(=O)n3ccccc3nc21	.	/	.	.	.	/
C=CCN(CC=C)c1cnn(-c2nc3ccccc3[nH]2)c(=O)c1Cl	0.224µM	/	.	.	.	.

Compound activity as filed in PubChem BioAssay.
